Screening data: PubChem, National Center for Advancing Translational Sciences (NCATS)
A selection: hits, their analogues and other compounds. The true share with any hit is near 1.1%.
HttQ103 aggreg: inhibitors of mutant huntingtin aggregate formation in PC12 cells | PC12 HttQ103-GFP aggregates, Acumen cytometry, 40 h | Potency, µM (highest dose often 46.1 µM), for the others: top-dose activity change, negative = inhibition, actives largely listed as inhibitors | hit rate 1.1% among 220,000 | AID 1688; further: potency means the concentration at half of the fitted maximal effect; on the % scale 0 is the no-effect control and ±100 the full control effect; nearly all actives have a fitted effect of over 60% in size
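PC12 cells with ecdysone-inducible HTT exon1 Q103-GFP, induced by 100 nM tebufenozide, given compounds in a concentration series. GFP aggregates (1–25 um, 6 SD above background) counted in lysates by laser-scanning cytometry, 488 nm excitation.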
NPSR antagonist: antagonists of human neuropeptide S receptor cAMP signaling; Q6W5P4; CHO-NPSR cells, cAMP TR-FRET, antagonist mode; Potency, µM (top dose mostly 38.3 µM), without a hit: top-dose activity change, negative = inhibition, hits mostly inhibitors; hit rate 1% among 220,000; further: potency means the concentration at half of the fitted maximal effect; on the % scale 0 is the no-effect control and ±100 the full control effect; nearly all actives have a fitted effect of over 50% in size
Target sequence (Q6W5P4 whole entry, looked up): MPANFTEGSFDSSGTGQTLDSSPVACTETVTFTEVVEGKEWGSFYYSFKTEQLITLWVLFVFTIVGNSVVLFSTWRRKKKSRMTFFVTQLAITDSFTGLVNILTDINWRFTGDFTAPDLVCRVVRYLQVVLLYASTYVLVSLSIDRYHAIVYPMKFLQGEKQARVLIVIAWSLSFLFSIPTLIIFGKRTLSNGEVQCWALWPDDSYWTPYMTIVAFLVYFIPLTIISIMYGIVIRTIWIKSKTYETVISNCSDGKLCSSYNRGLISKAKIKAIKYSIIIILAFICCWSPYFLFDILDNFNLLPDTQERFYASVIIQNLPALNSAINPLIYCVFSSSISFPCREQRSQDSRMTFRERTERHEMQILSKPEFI
HTT ATP protect: protects HTT-Q103 PC12 cells, measured by ATP; AID 1471; hit rate 0.14% among 230,000; PC12 HTT-Q103 induced, cytoprotection, ATP luminescence, 40 h; Potency, µM (doses to about 56.4 µM), for the others: cytoprotection (ATP increase), hits mostly activators; further: potency means the concentration at half of the fitted maximal effect; % of control where 0% means no effect; nearly all actives have a fitted effect of over 45% in size
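Cells were plated at 1500 per well in phenol red-free DMEM with 5% equine and 5% calf serum. Tebufenozide (100 nM final) and compounds were added, then ATPlite reagent, and luminescence was read.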
MBNL1 CUG block: MBNL1-poly(CUG) RNA binding inhibition. Potency, µM (top dose mostly 57.5 µM), inactives show at the top dose activity change, negative = inhibition, most hits filed as inhibitors. TR-FRET MBNL1-His/biotin-(CUG)12 binding, 665/545 ratio. AID 2675. hit rate 0.036% among 280,000. Q9NR56; active means well fitted inhibition curve with a large enough effect in the signal ratio, with a control signal flat, not every such curve was filed as active; inconclusive means small, poorly fitted or top-dose-only effect, or effect the other way, or a change in a side signal; inactive means no such curve, though single readings can be large or run the other way; the % refers to the signal ratio; further: potency means the concentration at half of the fitted maximal effect; on the % scale 0 is the no-effect control and ±100 the full control effect
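His-tagged MBNL1 binding to biotinylated (CUG)12 RNA was measured by TR-FRET using terbium anti-His antibody (0.055 ng/ul final) and streptavidin-XL665 (5 nM final). Compounds were titrated 92 nM to 58 uM; 60 min at room temperature.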
Lamin A splicing: LMNA splicing modulation | HeLa LMNA splicing GFP/RFP minigene ratio, 48 h | Potency, µM (doses to about 46.1 µM), without a hit: at the top dose ratio change, negative = inhibition, hits mostly inhibitors | hit rate 0.01% among 200,000; active means well fitted inhibition curve with a large enough effect in the signal ratio, with a control signal flat, not every such curve was filed as active; inconclusive means small, poorly fitted or top-dose-only effect, or effect the other way, or a change in a side signal; the % refers to the signal ratio; further: potency means the concentration at half of the fitted maximal effect; on the % scale 0 is the no-effect control and ±100 the full control effect
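S3 HeLa stable clones carrying a lamin A-EGFP splicing minigene plus DsRed2 were seeded at 600 cells/well in Opti-MEM with 2% FBS, pin-dosed and incubated 48 h at 37°C. Acumen cytometry (488 nm) gave the GFP/RFP total-intensity ratio.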
CBFb RUNX1 block: inhibitors of human CBF-beta and RUNX1 interaction. Q01196+Q13951. AlphaScreen CBFb-His/RUNX1-biotin binding, biochemical. Potency, µM (series often up to 59.8 µM), without a hit: top-dose activity, negative = inhibition, usual class: inhibitors. 230,000 tested, under 10 active. AID 1477; further: % of control where 0% means no effect
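Read-out: AlphaScreen. Format: His-CBF-beta with biotinylated RUNX1 (30 nM each) preincubated 20 min, compound 15 min, Ni-chelate plus streptavidin beads 90 min; room temperature throughout.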
The depositor's hits bear a star; ? = inconclusive; . = no result shown; [ ] = another dose, or the depositor's remark. Unless noted, the call rests on the fitted dose curve; in most records, active means well fitted curve in the direction sought with a large enough effect; inconclusive means small, poorly fitted or top-dose-only effect, or another doubt; inactive means no such curve, though single readings can be large; an effect the other way counts as inactive or inconclusive.

SMILES	HttQ103 aggreg	NPSR antagonist	HTT ATP protect	MBNL1 CUG block	Lamin A splicing	CBFb RUNX1 block
OCCCc1nc2n(n1)C(c1cccs1)C=C(c1ccc(Br)cc1)N2 (configuration not stated)	11µM*	?	-28%[10 µM]	?	?	-8%
O=C(NC1CCS(=O)(=O)C1)/C(=C/c1ccco1)NC(=O)c1ccccc1 (configuration not stated)	0.18µM*	1%	0.14µM*	?	.	-9%
Cc1ccc(SCC(=O)c2c(C)nc3ccccn23)cc1	14µM*	-1%	-79%	74%	16%[9.22 µM]	-19%
CC1(C)CC(N2CCCC2)=CC(=[N+]2CCCCCC2)C1	2µM*	13%	-65%	-8%	?	-13%
CCN1CCN(CC(=O)Nc2nc3ccc(C)cc3s2)CC1	.	.	.	-16%	.	.
CC1(OC(=O)C2CCCC2)C(=O)C=C2C=C(c3ccsc3)N(c3cccc(C#N)c3)C=C2C1=O (configuration not stated)	.	.	-23%[10 µM]	.	17%[9.22 µM]	?
CC(=O)CSc1nc(N)c(C#N)c(-c2cccs2)c1C#N	14µM*	2%[46.1 µM]	24%	245%	-4%	0%
CC1NC(=O)C(N)CNC(=O)C(C2CCN=C(N)N2)NC(=O)/C(=C/NC(N)=O)NC(=O)C(CNC(=O)CC(N)CCCN)NC1=O (configuration not stated)	.	.	.	.	.	27%
CCOC(=O)N1CCC(N2C(=O)c3ccccc3C2Nc2ccc(S(=O)(=O)N3CCCCC3)cc2)CC1 (configuration not stated)	10%	10µM*	-37%	7%	?	-12%
COC(=O)[C@@]1(Cc2ccc(OC)cc2)[C@@H]2C(=CC(=O)[C@H]2CC(=O)C(=O)N(C)C)CN1C(=O)c1ccccc1	?	-40%	?	22%	-27%	10%[2.36 µM]
CCNc1ccc2noc3c2c1C(=O)c1ccccc1-3	-24%	-17%[46.1 µM]	27%[10 µM]	?	?	.
CCOC(=O)c1nc2sc(C)c(C)c2c(=O)[nH]1	-7%	-16%[46.1 µM]	17%	12%	2%	-1%
CCOC(=O)c1c(C)n(OCc2ccccc2)c2ccc3nonc3c12	10%	-24%[46.1 µM]	-1%[10 µM]	0%	-5%	?
Nc1nc2c(ncn2[C@@H]2O[C@H](CO)[C@@H](O)[C@H]2O)c(=O)[nH]1	.	.	-3%[1.9 µM]	.	.	-2%[21.7 µM]
COc1ccc(-c2nnn(CC(=O)N(CCCN3CCOCC3)C(C(=O)NC3CCCC3)c3ccc(C)o3)n2)cc1 (configuration not stated)	.	10µM*	.	-8%	.	-5%
Cc1ccc(C(=O)N2CCN(c3ccc([N+](=O)[O-])cc3-n3cccc3)CC2)cc1	-3%[9.22 µM]	10µM*	15%[10 µM]	23%	.	?
COc1ccc2cc(C(=O)CCC(=O)O)ccc2c1	.	.	-6%[10 µM]	.	.	.
CN(C(=O)c1cccs1)c1ccc(OCC(=O)Nc2ccc(C(=O)O)cc2)cc1	?	9%	0.89µM*	0%	.	-1%
Cc1cc(C)n(-c2nc3nonc3nc2-n2nc(C)cc2C)n1	0%	0%[46.1 µM]	-8%[10 µM]	-8%	6%	5%
CCOC(=O)c1sc(NC(=O)CSc2n[nH]c(-c3ccc(Cl)cc3Cl)n2)c(C#N)c1C	13µM*	-14%[46.1 µM]	-66%	-19%	2%	0%
O=S(=O)(/C(=C/c1ccc(C(F)(F)F)cc1)c1nc2ccccc2[nH]1)c1ccccc1	?	6.3µM*	2%[1.9 µM]	-6%	?	-2%
COc1ccc(-c2coc3cc(O[C@@H]4O[C@@H](CO)[C@@H](O)[C@@H](O)[C@H]4O)cc(O)c3c2=O)cc1	.	.	-23%	.	.	.
O=C(Nc1cccc(Cl)c1)Nc1nnc(-c2ccncc2)s1	13µM*	-25%	41%[10 µM]	-7%	?	-9%
COc1c(C(=O)Nc2ccc(Cc3ccncc3)cc2)ccc2ccccc12	13µM*	-7%	.	13%	?	3%
